The source of these data is publication PMC7862700, “An all-to-all approach to the identification of sequence-specific readers for epigenetic DNA modifications on cytosine”.

Common to all, as to assay: DAPPL (digital affinity profiling via proximity ligation, sequencing); 10 mM Tris-HCl pH 7.5, 50 mM NaCl, 1 mM DTT, 4% glycerol, room temperature, 30 min; GST-TFs on glutathione beads, 16-mer random dsDNA library, 0.1% formaldehyde crosslink after washing; high values mean tight binding
Holding throughout (settings): protein: recombinant; tags: N-terminal GST; dsDNA, one strand shown

In assay [1] the target is T1, FLI1 (Homo sapiens, UniProt Q01543 1-452).
T1 sequence: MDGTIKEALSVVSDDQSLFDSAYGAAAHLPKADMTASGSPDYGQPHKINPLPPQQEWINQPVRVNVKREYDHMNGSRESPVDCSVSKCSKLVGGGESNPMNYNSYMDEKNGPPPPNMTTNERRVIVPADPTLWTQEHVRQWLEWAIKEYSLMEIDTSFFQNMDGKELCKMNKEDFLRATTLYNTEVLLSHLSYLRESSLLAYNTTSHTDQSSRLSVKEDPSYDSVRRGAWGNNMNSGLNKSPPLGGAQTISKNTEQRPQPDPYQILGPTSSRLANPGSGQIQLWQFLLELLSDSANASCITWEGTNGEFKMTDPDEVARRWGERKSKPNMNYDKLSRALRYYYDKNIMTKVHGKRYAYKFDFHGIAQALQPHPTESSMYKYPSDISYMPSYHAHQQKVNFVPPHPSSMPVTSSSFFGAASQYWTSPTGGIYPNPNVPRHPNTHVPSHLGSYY
The method, boiled down: (§1)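 Binding signal is given per hexamer as its read frequency for a factor divided by its frequency in the tag-only sample. GST-fused human transcription factors were expressed in yeast, captured on glutathione beads, barcoded with DNA and pooled with that sample, then incubated with 200 nmole of a 16-mer random double-stranded DNA library in Tris/NaCl/DTT/glycerol buffer for 30 min at room temperature. The pools were then washed, crosslinked, proximity-ligated, amplified by PCR and sequenced on an Illumina NextSeq500.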

In assay [2] the target is T2, ELK1 (Homo sapiens, UniProt P19419 1-428).
T2 sequence: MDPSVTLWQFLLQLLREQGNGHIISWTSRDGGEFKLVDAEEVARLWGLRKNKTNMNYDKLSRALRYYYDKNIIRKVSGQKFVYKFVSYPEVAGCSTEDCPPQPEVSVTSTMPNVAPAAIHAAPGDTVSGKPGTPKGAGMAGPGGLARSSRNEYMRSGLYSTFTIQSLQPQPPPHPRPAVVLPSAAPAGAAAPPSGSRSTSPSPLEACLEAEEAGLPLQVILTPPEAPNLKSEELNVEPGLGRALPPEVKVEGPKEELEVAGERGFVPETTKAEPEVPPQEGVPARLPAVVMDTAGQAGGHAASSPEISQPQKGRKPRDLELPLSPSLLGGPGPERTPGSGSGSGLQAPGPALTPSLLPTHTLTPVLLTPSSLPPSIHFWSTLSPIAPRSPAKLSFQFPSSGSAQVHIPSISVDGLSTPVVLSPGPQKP
The method, boiled down: as §1

In assay [3] the target is T3, GABPA (Homo sapiens, UniProt Q06546 1-454).
T3 sequence: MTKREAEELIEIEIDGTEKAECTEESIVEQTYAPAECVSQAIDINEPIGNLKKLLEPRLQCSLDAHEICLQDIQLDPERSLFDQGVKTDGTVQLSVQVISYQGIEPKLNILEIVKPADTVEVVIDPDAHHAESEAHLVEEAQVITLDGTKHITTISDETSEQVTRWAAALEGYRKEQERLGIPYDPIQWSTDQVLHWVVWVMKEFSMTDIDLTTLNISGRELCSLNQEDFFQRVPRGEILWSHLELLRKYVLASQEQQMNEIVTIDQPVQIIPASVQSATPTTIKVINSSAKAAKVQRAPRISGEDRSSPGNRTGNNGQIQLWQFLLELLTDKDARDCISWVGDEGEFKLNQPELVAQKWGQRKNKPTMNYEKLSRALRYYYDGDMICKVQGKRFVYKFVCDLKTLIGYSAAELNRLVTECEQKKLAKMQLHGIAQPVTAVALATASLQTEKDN
The gist of the method:
as §1

The target in assay [4] is T4, ERG (Homo sapiens, UniProt P11308 1-479).
T4 sequence: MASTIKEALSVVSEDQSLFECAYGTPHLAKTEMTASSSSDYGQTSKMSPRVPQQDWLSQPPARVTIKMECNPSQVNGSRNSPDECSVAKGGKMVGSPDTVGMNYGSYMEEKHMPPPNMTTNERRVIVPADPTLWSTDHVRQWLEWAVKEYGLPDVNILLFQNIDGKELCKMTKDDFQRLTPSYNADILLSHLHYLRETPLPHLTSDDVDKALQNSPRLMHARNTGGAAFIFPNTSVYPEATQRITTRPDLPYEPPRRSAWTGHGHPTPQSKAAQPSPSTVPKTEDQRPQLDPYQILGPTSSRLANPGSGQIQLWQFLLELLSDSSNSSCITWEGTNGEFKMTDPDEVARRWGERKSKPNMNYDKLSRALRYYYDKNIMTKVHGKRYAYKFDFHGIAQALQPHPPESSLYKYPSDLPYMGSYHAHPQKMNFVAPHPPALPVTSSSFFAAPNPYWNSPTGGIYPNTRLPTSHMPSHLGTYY
The gist of the method: as §1

Assay [5] concerns the target ELF1 (Homo sapiens, UniProt P32519 1-619). The gist of the method: as §1
For assay [6], the target named is T5, EHF (Homo sapiens, UniProt Q9NZC4 1-300).
T5 sequence: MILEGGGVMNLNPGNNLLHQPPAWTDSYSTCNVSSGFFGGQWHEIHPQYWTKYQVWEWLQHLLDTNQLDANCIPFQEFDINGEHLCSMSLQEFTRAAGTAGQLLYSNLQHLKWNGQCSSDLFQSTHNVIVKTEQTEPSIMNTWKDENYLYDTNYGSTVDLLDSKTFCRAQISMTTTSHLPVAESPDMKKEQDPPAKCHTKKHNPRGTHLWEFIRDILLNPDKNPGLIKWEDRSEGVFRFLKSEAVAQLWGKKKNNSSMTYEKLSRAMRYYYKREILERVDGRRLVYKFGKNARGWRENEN
The method, boiled down:
as §1

Assay [7] has as its target SPI1 (Homo sapiens, UniProt P17947 1-270). The gist of the method: as §1
The target of assay [8] is SPIB (Homo sapiens, UniProt Q01892 1-262). The method, boiled down: as §1
SPIB, sequence (Q01892 whole entry): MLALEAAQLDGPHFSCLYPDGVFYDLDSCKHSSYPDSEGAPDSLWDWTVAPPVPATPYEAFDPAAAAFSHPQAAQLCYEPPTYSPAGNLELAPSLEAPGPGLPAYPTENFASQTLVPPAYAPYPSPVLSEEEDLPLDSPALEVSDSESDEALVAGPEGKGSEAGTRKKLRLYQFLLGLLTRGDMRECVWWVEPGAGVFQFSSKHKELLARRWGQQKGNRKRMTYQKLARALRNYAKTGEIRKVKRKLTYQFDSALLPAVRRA
For assay [9], the target named is T6, ELK3 (Homo sapiens, UniProt P41970 1-407).
T6 sequence: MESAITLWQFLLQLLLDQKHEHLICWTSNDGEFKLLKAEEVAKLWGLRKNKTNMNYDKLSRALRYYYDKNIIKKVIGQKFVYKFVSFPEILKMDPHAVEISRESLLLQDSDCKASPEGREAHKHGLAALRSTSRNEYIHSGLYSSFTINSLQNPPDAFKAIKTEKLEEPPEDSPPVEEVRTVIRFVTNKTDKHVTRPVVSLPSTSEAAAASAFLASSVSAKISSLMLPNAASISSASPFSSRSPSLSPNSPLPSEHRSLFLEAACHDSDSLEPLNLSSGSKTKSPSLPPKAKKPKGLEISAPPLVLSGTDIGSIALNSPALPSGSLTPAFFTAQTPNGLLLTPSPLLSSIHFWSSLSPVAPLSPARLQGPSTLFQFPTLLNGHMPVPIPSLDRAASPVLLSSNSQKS
The method, boiled down:
as §1

The target of assay [10] is T7, FEV (Homo sapiens, UniProt Q99581 1-238).
T7 sequence: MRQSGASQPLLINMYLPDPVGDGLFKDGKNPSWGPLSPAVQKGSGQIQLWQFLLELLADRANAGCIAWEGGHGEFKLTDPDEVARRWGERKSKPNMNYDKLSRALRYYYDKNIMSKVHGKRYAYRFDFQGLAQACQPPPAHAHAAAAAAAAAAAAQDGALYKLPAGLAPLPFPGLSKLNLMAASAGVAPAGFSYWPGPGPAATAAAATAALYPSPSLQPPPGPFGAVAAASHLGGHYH
The method, boiled down:
as §1

Assay [11] has as its target ETV5 (Homo sapiens, UniProt P41161 1-510). The gist of the method: as §1
Assay [12] addresses T8, SPIC (Homo sapiens, UniProt Q8N5J4 1-248).
T8 sequence: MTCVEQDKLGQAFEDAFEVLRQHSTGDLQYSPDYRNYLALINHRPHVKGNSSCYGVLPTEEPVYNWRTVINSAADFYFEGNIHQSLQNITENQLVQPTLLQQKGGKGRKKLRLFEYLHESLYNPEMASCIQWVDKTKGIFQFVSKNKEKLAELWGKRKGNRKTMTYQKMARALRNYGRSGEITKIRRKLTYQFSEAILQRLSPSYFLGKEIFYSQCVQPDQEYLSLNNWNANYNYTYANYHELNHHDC
The method, boiled down:
as §1

Assay [13] addresses ELF4 (Homo sapiens, UniProt Q99607 1-663). The gist of the method:
as §1

Assay [14] addresses T9, ELK4 (Homo sapiens, UniProt P28324-2 1-405).
T9 sequence: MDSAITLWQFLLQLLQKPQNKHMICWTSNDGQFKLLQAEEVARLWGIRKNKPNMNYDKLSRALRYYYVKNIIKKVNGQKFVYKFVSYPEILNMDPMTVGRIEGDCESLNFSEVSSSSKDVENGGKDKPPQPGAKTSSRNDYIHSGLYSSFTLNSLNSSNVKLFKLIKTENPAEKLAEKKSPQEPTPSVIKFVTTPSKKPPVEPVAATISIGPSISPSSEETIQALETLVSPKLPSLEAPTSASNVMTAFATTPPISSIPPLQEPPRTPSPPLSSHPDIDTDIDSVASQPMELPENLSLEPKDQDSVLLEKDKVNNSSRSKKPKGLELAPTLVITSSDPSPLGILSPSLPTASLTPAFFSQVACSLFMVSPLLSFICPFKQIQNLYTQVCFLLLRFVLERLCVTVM
The method, boiled down:
as §1

In assay [15] the target is T10, ETV2 (Homo sapiens, UniProt O00321 1-342).
T10 sequence: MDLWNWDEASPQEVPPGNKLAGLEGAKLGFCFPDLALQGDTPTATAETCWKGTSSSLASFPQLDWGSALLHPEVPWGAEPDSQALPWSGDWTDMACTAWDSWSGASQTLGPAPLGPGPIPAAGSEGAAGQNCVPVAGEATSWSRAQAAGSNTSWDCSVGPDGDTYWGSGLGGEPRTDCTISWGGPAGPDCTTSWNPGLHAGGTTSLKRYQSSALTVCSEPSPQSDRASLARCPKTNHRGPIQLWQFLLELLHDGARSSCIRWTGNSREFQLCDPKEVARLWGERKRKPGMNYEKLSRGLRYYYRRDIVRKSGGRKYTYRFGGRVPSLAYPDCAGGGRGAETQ
The gist of the method: as §1

The target of assay [16] is T11, ELF3 (Homo sapiens, UniProt P78545 1-371).
T11 sequence: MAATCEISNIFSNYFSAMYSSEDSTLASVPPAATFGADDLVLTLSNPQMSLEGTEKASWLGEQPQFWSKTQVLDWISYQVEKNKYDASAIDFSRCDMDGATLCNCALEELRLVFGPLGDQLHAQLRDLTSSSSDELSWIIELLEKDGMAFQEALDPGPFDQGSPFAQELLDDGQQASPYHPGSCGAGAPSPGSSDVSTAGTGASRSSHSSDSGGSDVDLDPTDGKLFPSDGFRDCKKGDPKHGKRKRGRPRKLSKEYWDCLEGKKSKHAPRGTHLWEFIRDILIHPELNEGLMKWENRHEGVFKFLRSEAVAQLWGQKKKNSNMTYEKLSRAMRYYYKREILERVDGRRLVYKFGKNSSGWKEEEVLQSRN
The gist of the method: as §1

The target in assay [17] is CRX (Homo sapiens, UniProt O43186 1-299). The method, boiled down: as §1
CRX, sequence (O43186 whole entry): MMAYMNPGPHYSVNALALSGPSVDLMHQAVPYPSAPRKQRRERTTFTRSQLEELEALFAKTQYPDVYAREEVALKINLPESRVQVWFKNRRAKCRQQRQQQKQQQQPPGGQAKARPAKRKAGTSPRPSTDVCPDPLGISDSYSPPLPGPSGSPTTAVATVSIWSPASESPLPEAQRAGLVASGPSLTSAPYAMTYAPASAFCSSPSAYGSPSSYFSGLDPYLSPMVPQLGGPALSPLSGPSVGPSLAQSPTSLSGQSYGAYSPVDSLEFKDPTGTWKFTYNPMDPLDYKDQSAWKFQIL
The target in assay [18] is ETV1 (Homo sapiens, UniProt P50549 1-477). The method, boiled down: as §1
ETV1, sequence (P50549 whole entry): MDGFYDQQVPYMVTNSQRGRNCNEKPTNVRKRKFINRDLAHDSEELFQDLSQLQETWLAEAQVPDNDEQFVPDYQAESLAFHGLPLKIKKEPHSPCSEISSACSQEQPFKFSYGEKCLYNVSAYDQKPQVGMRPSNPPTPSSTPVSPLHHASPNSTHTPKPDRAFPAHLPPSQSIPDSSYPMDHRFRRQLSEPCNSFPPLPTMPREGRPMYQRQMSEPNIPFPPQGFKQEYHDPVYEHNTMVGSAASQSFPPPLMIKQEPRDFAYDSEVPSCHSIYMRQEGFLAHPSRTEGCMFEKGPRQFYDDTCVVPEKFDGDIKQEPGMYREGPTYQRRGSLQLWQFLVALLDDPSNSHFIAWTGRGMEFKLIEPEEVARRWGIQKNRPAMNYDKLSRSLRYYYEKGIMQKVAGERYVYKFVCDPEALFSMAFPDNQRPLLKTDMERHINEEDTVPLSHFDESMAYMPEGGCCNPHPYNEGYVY

ELF1, sequence (P32519 whole entry): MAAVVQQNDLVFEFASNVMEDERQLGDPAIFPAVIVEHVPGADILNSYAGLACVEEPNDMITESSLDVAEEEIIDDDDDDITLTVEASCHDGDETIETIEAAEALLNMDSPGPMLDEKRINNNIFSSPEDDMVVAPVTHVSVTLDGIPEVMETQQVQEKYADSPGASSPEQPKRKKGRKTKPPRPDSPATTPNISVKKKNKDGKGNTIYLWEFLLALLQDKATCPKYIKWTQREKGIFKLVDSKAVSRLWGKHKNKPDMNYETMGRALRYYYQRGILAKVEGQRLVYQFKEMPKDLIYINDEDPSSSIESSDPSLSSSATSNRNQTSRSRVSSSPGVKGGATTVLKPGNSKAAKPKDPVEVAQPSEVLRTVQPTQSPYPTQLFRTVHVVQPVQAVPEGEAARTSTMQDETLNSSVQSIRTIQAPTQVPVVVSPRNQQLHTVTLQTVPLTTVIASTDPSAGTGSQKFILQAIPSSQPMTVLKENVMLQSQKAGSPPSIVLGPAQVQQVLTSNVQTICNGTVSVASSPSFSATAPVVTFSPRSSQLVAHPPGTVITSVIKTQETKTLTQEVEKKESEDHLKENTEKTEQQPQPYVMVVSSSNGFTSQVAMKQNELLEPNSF
ETV5, sequence (P41161 whole entry): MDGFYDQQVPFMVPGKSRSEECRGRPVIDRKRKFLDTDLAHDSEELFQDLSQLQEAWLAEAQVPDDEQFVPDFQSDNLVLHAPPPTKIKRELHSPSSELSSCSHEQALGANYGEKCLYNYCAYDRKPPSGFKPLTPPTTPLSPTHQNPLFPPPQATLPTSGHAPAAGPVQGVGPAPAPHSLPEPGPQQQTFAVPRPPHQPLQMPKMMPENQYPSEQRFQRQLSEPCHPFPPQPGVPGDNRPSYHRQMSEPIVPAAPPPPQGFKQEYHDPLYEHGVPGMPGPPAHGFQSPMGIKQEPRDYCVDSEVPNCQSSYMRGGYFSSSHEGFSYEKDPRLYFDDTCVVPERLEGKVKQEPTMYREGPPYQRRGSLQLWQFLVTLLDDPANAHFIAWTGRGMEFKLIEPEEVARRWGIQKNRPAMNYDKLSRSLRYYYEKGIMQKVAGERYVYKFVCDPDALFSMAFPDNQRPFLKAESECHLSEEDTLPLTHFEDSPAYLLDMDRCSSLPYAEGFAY
ELF4, sequence (Q99607 whole entry): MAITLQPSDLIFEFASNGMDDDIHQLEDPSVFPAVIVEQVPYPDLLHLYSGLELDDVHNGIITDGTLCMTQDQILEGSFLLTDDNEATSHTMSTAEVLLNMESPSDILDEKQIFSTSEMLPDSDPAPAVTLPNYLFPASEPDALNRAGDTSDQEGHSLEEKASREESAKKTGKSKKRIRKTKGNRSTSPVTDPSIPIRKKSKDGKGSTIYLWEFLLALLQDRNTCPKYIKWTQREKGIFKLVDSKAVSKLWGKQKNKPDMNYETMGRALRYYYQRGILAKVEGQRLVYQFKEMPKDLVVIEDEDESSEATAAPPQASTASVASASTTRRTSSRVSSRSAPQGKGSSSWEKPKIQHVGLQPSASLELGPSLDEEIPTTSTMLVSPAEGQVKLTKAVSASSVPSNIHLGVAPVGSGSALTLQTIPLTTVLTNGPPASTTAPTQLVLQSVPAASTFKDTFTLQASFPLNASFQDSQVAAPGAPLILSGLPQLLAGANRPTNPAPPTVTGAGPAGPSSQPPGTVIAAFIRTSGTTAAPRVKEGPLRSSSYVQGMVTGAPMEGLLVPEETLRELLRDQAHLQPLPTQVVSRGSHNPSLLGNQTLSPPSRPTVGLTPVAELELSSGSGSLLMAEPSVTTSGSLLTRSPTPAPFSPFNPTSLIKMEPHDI

As for TCATGC, the binding signal in assay [1] was 1.17 fold enrichment (6-mer frequency, TF over GST control); in assay [2], 1.22 fold enrichment (6-mer frequency, TF over GST control); in assay [3] it was 1.19 fold enrichment (6-mer frequency, TF over GST control); in assay [4] it was 1.11 fold enrichment (6-mer frequency, TF over GST control); in assay [5] it was 1.11 fold enrichment (6-mer frequency, TF over GST control); in assay [6] it was 1.15 fold enrichment (6-mer frequency, TF over GST control). For the same sequence, the binding signal in assay [7] was 1.07 fold enrichment (6-mer frequency, TF over GST control); in assay [8], 1.2 fold enrichment (6-mer frequency, TF over GST control); in [9] it was 1.1 fold enrichment (6-mer frequency, TF over GST control); in assay [10], 1.14 fold enrichment (6-mer frequency, TF over GST control); in [11], 1.09 fold enrichment (6-mer frequency, TF over GST control); in assay [12], 1.11 fold enrichment (6-mer frequency, TF over GST control). The binding signal in assay [13] is 1.18 fold enrichment (6-mer frequency, TF over GST control); in assay [14] it was 1.27 fold enrichment (6-mer frequency, TF over GST control); in [15], 1.31 fold enrichment (6-mer frequency, TF over GST control); in [16], 1.18 fold enrichment (6-mer frequency, TF over GST control); in [17] it was 1.03 fold enrichment (6-mer frequency, TF over GST control); in assay [18], 1.17 fold enrichment (6-mer frequency, TF over GST control).

As for CTGACC, the binding signal is 1.4 fold enrichment (6-mer frequency, TF over GST control) in [1]; 1.41 fold enrichment (6-mer frequency, TF over GST control) in assay [2]; 1.41 fold enrichment (6-mer frequency, TF over GST control) in [3]; 1.23 fold enrichment (6-mer frequency, TF over GST control) in [4]; 1.46 fold enrichment (6-mer frequency, TF over GST control) in [5]; 1.59 fold enrichment (6-mer frequency, TF over GST control) in assay [6]. Moreover, the binding signal in [7] was 1.25 fold enrichment (6-mer frequency, TF over GST control); in assay [8], 1.26 fold enrichment (6-mer frequency, TF over GST control); in assay [9], 1.33 fold enrichment (6-mer frequency, TF over GST control); in assay [10] it was 1.43 fold enrichment (6-mer frequency, TF over GST control); in assay [11], 1.32 fold enrichment (6-mer frequency, TF over GST control); in assay [12], 1.37 fold enrichment (6-mer frequency, TF over GST control). Further, the binding signal in assay [13] was 1.41 fold enrichment (6-mer frequency, TF over GST control); in assay [14] it was 1.31 fold enrichment (6-mer frequency, TF over GST control); in assay [15], 1.46 fold enrichment (6-mer frequency, TF over GST control); in assay [16] it was 1.51 fold enrichment (6-mer frequency, TF over GST control); in assay [17], 1.01 fold enrichment (6-mer frequency, TF over GST control); in assay [18], 1.43 fold enrichment (6-mer frequency, TF over GST control).
